# From PubChem BioAssay (NCATS)
# Unmarked numbers belong to inactive results. Records with an inconclusive call do not appear. A call without a number means that no potency is given here. Activity calls are given as the source filed them. Unless noted, calls follow the shape of the dose curve; as a rule, active = well fitted curve in the direction sought with a large enough effect; inconclusive = small, poorly fitted or top-dose-only effect, or another doubt; inactive = no such curve, though single readings can be large; an effect the other way counts as inactive or inconclusive. Where a SMILES comes first, the peptide text is derived from it.
# Assays:
# [1] = system: Zika virus NS2B-NS3 protease; experiment: Primary screen GU AMC qHTS for Zika virus inhibitors (AID 1347154); also: nearly all actives have a fitted effect of over 70% in size
# How it was run: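 Unlinked Zika NS2B hydrophilic domain–NS3 protease complex at 25 nM in 10 mM Tris-HCl pH 8.0, 0.01% Tween 20, with an AMC peptide substrate. Fluorescence change (340/450 nm) over 15 min at room temperature, normalized to controls, fitted to 4-parameter Hill.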
# [2] = Primary qHTS for small molecule stabilizers of the endoplasmic reticulum resident proteome: Secreted ER Calcium Modulated Protein (SERCaMP) assay (AID 1508630)
# How it was run: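 GLuc-SERCaMP-expressing SH-SY5Y cells, pretreated 16 h with compound, are challenged with thapsigargin to empty ER calcium stores; after 4 h, coelenterazine is added directly to the medium and luminescence is imaged.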
# [3] = biological target: Glucocorticoid receptor (Homo sapiens) (UniProt P04150); experiment: GR-GFP Redistribution (AID 450;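 active = compounds whose dose series gives a full or clear partial fitted curve of increased nuclear translocation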; also: potency is read from the fitted curve at half-maximal effect); conditions: U2OS GR-GFP nuclear translocation, laser cytometry, 2 h
# Chain of Glucocorticoid receptor (Homo sapiens) (P04150 whole entry, looked up, the tested form may be a part): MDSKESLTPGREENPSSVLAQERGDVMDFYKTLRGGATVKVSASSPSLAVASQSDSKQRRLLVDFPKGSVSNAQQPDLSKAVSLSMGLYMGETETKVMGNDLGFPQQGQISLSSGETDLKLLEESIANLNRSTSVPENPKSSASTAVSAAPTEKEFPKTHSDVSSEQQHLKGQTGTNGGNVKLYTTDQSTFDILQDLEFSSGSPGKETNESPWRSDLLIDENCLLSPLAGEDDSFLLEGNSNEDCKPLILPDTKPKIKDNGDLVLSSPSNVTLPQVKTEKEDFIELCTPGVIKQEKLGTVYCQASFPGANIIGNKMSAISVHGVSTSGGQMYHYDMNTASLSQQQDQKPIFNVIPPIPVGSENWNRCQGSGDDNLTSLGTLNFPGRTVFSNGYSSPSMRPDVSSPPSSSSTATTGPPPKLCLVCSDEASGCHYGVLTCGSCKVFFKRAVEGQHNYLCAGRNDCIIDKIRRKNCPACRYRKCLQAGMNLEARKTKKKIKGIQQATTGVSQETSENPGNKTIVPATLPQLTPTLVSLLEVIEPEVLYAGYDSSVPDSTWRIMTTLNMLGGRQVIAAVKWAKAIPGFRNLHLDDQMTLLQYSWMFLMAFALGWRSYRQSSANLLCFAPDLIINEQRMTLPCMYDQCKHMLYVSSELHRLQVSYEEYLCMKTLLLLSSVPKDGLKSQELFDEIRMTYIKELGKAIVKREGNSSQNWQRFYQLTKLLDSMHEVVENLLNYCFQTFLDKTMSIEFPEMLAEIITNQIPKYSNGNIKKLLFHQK
# [4] = biological target: Glucocorticoid receptor (Homo sapiens) (UniProt P04150); experiment: GR-EFC Redistribution (AID 451; calls by dose curve; also: potency is read from the fitted curve at half-maximal effect); conditions: CHO-K1 GR-EFC translocation, beta-gal luminescence, 2 h
# How it was run: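 CHO-K1 cells expressing nuclear EA and GR-ED fragments of b-gal; compounds titrated up to 46 uM final, 2 h at 37 C. GR nuclear translocation read as complemented b-gal luminescence after 1 h RT detection.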
# [5] = biological target: DNA dC->dU-editing enzyme APOBEC-3G (Homo sapiens) (UniProt Q9HC16); experiment: qHTS for inhibitors of Vif-A3G interactions: Validation (AID 588379)
# Chain of DNA dC->dU-editing enzyme APOBEC-3G (Homo sapiens) (Q9HC16 whole entry, looked up): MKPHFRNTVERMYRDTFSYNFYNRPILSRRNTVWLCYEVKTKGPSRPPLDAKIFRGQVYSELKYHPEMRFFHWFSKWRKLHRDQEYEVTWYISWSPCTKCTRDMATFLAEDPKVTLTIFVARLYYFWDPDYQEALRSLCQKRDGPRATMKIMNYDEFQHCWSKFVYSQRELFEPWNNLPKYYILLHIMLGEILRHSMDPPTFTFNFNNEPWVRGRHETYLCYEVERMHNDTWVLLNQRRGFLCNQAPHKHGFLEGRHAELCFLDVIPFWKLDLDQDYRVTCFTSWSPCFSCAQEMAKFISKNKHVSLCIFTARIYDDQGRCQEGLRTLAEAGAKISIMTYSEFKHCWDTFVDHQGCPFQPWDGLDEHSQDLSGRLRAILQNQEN
# How it was run: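 HeLa cells stably expressing Vif and A3G-eYFP, 700 cells/well, incubated overnight at 37 deg C, then exposed to compound overnight at 37 deg C. Inhibition of Vif-mediated degradation read as increased yellow fluorescence (Ex 488/Em 500-530) by laser-scanning cytometry.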
# [6] = Confirmatory qHTS for small molecule stabilizers of the endoplasmic reticulum resident proteome: Secreted ER Calcium Modulated Protein (SERCaMP) assay (AID 1508628); also: nearly all actives have a fitted effect of over 40% in size; also: potency is read from the fitted curve at half-maximal effect
# How it was run: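 SH-SY5Y cells stably expressing GLuc-SERCaMP, treated 16 h with compound (primary 1.53, 7.67, 38.3 uM; confirmation 11 concentrations, up to 76.6 uM), then 100 nM thapsigargin for 4 h. Secreted Gaussia luciferase in medium read by coelenterazine luminescence.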
# [7] = biological target: Rap guanine nucleotide exchange factor 3 (Homo sapiens) (UniProt O95398); experiment: Confirmatory qHTS for antagonist of cAMP-regulated guanine nucleotide exchange factor 3 (EPAC1) (AID 1645880); also: nearly all actives have a fitted effect of over 55% in size
# Chain of Rap guanine nucleotide exchange factor 3 (Homo sapiens) (O95398 whole entry, looked up): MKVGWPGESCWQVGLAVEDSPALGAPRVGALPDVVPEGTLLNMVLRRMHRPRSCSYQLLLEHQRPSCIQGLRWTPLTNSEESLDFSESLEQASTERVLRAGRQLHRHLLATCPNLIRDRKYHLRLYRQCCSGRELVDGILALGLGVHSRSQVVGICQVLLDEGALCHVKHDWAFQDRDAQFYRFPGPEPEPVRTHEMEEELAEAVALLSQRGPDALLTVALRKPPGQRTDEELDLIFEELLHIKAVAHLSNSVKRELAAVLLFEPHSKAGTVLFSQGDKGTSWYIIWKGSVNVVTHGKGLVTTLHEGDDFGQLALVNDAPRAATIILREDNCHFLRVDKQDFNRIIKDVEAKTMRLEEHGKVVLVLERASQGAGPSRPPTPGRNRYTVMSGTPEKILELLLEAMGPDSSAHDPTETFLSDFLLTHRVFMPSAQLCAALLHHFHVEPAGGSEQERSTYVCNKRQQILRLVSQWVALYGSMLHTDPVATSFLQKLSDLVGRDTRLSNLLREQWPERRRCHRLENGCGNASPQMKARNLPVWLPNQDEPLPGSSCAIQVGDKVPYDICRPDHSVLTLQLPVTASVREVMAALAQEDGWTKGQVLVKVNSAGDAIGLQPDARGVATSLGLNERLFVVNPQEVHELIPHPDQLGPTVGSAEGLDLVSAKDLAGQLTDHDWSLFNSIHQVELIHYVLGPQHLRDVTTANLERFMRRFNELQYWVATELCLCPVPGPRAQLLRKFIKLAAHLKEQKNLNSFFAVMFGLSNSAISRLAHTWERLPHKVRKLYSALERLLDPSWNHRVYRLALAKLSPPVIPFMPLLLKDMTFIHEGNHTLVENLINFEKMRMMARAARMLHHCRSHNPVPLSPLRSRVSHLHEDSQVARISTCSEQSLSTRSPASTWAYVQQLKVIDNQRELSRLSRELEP
# How it was run: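 Nucleotide exchange uses 100 nM EPAC1, 250 nM RAP1B-BODIPY-GDP and 50 uM GDP, with compounds in a concentration-titration series. After 5 min at room temperature, fluorescence (480 nm ex/540 nm em) is read every 5 min for 30 min. Data are normalized to control ATA and DMSO.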
# [8] = biological target: Rap guanine nucleotide exchange factor 3 (Homo sapiens) (UniProt O95398); experiment: Confirmatory qHTS for agonist of cAMP-regulated guanine nucleotide exchange factor 3 (EPAC1) (AID 1645881);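 also: EPAC1 catalysed release of BODIPY-GDP from Rap1B seen as fluorescence loss; nearly all actives have a fitted effect of over 75% in size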
# [9] = biological target: Rap guanine nucleotide exchange factor 4 (Homo sapiens) (UniProt Q8WZA2); experiment: Confirmatory qHTS for agonist of cAMP-regulated guanine nucleotide exchange factor 4 (EPAC2) (AID 1645884);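 also: nucleotide exchange releases bodipy-GDP from Rap1 and this lowers its fluorescence; nearly all actives have a fitted effect of over 65% in size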
# Chain of Rap guanine nucleotide exchange factor 4 (Homo sapiens) (Q8WZA2 whole entry, looked up): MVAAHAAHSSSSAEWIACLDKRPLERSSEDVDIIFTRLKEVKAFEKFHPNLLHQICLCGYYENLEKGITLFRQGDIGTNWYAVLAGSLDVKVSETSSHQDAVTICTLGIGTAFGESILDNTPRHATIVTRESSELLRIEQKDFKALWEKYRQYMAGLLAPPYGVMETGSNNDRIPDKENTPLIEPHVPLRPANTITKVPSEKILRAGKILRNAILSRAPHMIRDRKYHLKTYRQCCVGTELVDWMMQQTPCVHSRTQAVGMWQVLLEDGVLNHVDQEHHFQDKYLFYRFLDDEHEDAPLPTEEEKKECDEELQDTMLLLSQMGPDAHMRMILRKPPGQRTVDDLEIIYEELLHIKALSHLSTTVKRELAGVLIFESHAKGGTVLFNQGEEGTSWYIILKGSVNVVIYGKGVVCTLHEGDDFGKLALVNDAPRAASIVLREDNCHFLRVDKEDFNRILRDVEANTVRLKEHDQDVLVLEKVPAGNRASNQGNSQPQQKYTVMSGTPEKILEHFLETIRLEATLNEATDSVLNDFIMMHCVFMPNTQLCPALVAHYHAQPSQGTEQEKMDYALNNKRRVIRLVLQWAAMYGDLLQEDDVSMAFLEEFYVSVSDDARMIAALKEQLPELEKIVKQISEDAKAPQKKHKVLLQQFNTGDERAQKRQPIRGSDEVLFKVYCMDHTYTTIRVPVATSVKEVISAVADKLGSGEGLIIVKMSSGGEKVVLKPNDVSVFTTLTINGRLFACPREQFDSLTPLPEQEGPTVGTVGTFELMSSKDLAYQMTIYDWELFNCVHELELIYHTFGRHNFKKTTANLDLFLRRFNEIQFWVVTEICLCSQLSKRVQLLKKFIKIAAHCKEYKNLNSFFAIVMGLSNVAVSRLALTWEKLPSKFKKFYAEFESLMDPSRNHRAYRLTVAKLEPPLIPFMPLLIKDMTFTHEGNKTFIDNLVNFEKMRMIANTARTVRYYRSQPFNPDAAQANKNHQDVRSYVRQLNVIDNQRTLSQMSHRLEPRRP
# [10] = biological target: Cytochrome P450 1A2 (Homo sapiens) (UniProt P05177); experiment: p450-cyp1a2 (AID 410; calls by dose curve; also: potency is read from the fitted curve at half-maximal effect)
# How it was run: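 Luminescent readout of luciferin formed from Luciferin-ME by human CYP1A2; data normalized against complete inhibition by 57 uM furafylline. Enzyme 20nM, substrate 100uM at Km, 100mM KPO4 buffer, 60 min reaction at room temperature.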
# [11] = biological target: Cytochrome P450 3A4 (Homo sapiens) (UniProt P08684); experiment: qHTS Assay for Activators of Cytochrome P450 3A4 (AID 885); also: nearly all actives have a fitted effect of over 65% in size
# Chain of Cytochrome P450 3A4 (Homo sapiens) (P08684 whole entry, looked up): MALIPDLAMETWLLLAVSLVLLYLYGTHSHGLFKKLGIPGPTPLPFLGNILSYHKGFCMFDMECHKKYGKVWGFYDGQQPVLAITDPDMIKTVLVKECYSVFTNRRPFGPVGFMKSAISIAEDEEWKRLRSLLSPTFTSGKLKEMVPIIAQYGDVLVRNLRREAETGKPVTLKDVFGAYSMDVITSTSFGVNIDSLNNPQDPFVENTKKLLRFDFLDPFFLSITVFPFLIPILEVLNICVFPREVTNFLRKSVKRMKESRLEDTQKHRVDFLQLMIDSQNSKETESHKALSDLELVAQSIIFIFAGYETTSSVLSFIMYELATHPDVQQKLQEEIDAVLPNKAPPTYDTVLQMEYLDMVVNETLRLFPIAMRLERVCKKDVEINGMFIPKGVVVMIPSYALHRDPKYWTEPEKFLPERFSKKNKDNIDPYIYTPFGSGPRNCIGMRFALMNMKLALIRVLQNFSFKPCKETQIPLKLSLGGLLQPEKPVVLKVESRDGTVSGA
# How it was run: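 20nM CYP3A4 + 25uM Luciferin-PPXE (=KM), 200mM KPO4; cpd 10 min RT; NADPH regen, 60 min RT; stop w/ detection buffer, 20 min; luminescence. Normalized to 57 uM ketoconazole.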
# [12] = qHTS Assay for Identification of Small Molecule Antagonists for Thrombopoietin (TPO) Signaling Pathway (AID 918); conditions: TPO-dependent cell signaling reporter, antagonist mode; also: potency is read from the fitted curve at half-maximal effect; nearly all actives have a fitted effect of over 60% in size
# How it was run: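 Ba/F3 (murine, hTPO-R, GPIIb-luc reporter); overnight IL-3 withdrawal; cpd + TPO 26 pM final (EC50); 24 h 37 C/5% CO2; Steadylite luminescence after 10 min RT.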
# [13] = biological target: Muscarinic acetylcholine receptor M1 (Rattus norvegicus) (UniProt P08482); experiment: qHTS Assay for Antagonists of Acetylcholine Muscarinic M1 Receptor: Kinetic Measurement of Intracellular Calcium Response (AID 943);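 also: Fluo-4 calcium signal as peak divided by basal fluorescence over 4 min; series mostly up to about 35 µM; nearly all actives have a fitted effect of over 75% in size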
# Chain of Muscarinic acetylcholine receptor M1 (Rattus norvegicus) (P08482 whole entry, looked up): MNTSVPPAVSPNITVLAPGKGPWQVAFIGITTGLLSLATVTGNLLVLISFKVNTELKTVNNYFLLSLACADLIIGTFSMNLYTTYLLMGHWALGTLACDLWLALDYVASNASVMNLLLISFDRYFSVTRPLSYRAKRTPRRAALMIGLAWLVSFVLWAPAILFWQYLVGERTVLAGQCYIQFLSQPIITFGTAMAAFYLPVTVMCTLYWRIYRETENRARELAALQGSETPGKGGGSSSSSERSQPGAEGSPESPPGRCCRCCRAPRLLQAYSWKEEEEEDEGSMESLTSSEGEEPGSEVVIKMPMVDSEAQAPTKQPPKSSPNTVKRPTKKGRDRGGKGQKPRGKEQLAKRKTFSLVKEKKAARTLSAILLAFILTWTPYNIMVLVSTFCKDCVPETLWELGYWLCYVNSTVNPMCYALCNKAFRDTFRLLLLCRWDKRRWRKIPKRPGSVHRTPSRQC
# How it was run: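 Rat M1-CHO cells, 2000/well, overnight → Fluo-4 no-wash dye with probenecid, 1 h 37C → compound 10 min, room temp → basal read 6 s → carbachol EC80 (100 nM) → 4 min kinetic read; peak/basal.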
# [14] = biological target: Pyruvate kinase (Leishmania mexicana) (UniProt Q27686); experiment: qHTS Validation Assay for Inhibitors of Leishmania Mexicana Pyruvate Kinase (AID 945)
# How it was run: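 Read-out: luminescence from PKLight stop/detection reagent, data normalized to DMSO. Reaction: 0.2 nM E451W LmPYK, 0.5 mM PEP, 0.1 mM ADP, pH 7.2, 1 h room temperature.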
# [15] = biological target: Pyruvate kinase PKM (Homo sapiens) (UniProt P14618); experiment: qHTS Assay for Activators of Human Muscle Pyruvate Kinase (AID 954; active = well fitted curve in the direction sought with a large enough effect, not every such curve was filed as active)
# How it was run: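 Luminescence from a luciferase ATP-detection/stop reagent reported PKM2 activity. Reactions contained 0.1 nM purified human enzyme, 0.5 mM PEP, 0.1 mM ADP and 7 mM MgCl2 at pH 7.2, run 1 h at RT.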
# [16] = biological target: Alpha-galactosidase (Coffea arabica) (UniProt Q42656); experiment: Counterscreen for Glucocerebrosidase Inhibitors: qHTS Assay for Coffee Bean alpha-Galactosidase at pH 4.5 (AID 957); also: series mostly up to about 77 µM
# Chain of Alpha-galactosidase (Coffea arabica) (Q42656 whole entry, looked up): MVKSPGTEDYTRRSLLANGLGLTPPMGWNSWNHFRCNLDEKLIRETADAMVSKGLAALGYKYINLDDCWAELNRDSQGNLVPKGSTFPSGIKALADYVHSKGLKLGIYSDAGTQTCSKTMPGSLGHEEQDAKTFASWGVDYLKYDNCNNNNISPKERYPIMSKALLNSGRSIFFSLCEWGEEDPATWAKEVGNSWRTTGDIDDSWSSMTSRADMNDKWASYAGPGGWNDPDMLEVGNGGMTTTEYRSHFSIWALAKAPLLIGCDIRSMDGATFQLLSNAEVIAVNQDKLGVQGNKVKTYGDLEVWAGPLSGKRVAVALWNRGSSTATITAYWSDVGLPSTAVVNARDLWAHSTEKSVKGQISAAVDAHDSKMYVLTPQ
# How it was run: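 Coffee bean alpha-galactosidase 2 nM, substrate 4-MU-alpha-Gal 80 uM, pH 4.5 citrate/Tween-20, 20 min RT. Cpd titration 0.7 nM–77 uM. Stop pH 10, fluorescence 365/440 nm; Hill-equation AC50.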
# [17] = biological target: Alpha-galactosidase A (Homo sapiens) (UniProt P06280); experiment: Counterscreen for Glucocerebrosidase Inhibitors: qHTS Assay for Human alpha-Galactosidase at pH 4.5 (AID 992)
# Chain of Alpha-galactosidase A (Homo sapiens) (P06280 whole entry, looked up): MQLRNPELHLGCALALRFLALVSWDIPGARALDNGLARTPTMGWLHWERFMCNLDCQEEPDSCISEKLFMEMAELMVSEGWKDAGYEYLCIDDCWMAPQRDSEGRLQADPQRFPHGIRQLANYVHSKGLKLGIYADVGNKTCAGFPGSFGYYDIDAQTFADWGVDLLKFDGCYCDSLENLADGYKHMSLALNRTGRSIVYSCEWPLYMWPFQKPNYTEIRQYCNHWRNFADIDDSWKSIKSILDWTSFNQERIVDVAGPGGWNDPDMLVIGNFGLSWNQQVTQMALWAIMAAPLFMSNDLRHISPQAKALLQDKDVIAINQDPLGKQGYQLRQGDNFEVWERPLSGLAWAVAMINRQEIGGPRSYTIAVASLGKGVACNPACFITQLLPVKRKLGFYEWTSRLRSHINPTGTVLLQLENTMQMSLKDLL
# How it was run: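 Enzyme at 2 nM final was combined with compound (0.7 nM to 77 uM) and 80 uM 4-methylumbelliferyl alpha-D-galactopyranoside in 50 mM citric acid, 0.005% Tween-20, pH 4.5. After 20 min at room temperature, fluorescence was read (Ex 365/Em 440 nm); AC50 came from Hill fits.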
# [18] = biological target: alpha-glucosidase (Oryza sativa, rice) (UniProt Q653V4); experiment: Counterscreen for Glucocerebrosidase Inhibitors: qHTS Assay for Rice alpha-Glucosidase at pH 5.0 (AID 997)
# How it was run: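 Rice alpha-glucosidase (4 nM final) with 400 uM 4-methylumbelliferyl-alpha-D-glucopyranoside in citrate buffer pH 5.0, 20 min at room temperature, stopped at pH 10; fluorescence 365/440 nm, compounds 0.7 nM–77 uM, AC50 from Hill fits.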
# [19] = biological target: Alpha-galactosidase (Coffea arabica) (UniProt Q42656); experiment: Counterscreen for Glucocerebrosidase Inhibitors: qHTS Assay for Coffee Bean alpha-Galactosidase at pH 5.9 (AID 998)
# How it was run: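 Green coffee bean enzyme (2 nM) with 4-methylumbelliferyl alpha-D-galactopyranoside (80 uM) in 50 mM citric acid, 0.005% Tween-20, pH 5.9, 20 min at room temperature; compounds 0.7 nM–77 uM. Stopped at pH 10, fluorescence Ex365/Em440; Hill-fit AC50.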
# [20] = Cell Viability qHTS for small molecule stabilizers of the endoplasmic reticulum resident proteome (AID 1508629); conditions: cell viability counter-screen, 100 nM thapsigargin for final 4 h;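 also: potency is read from the fitted curve at half-maximal effect; compound exposure about 46 h in total before the viability read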
molecule,measurement,setting,value
H-YGGFLRKYPK-OH,"activity change, negative = inhibition",[1],17.1% [at 6.83 µM]
same,"activity change, negative = inhibition",[2],-17% [at 3.88 µM]
NCC(CS(=O)(=O)O)c1ccc(Cl)cc1 (stereo not given),Potency,[1],inactive
same,Potency,[2],inactive
C[C@H](NC(=O)[C@@H](N)Cc1ccc(O)cc1)C(=O)N[C@@H](Cc1ccccc1)C(=O)N[C@@H](Cc1ccccc1)C(N)=O (H-YAFF-NH2),"activity change, negative = inhibition",[1],0.112% [at 6.83 µM]
same,"activity change, negative = inhibition",[2],-10.3% [at 3.88 µM]
CC(=O)C1CCC2C3CCC4CC(C)(O)CCC4(C)C3CCC12C (stereo not given),Potency,[1],inactive
same,Potency,[2],inactive
CC(C)[C@H](NC(=O)[C@H](CCC(=O)O)NC(=O)[C@H](Cc1ccccc1)NC(=O)[C@H](C)NC(=O)[C@@H](N)Cc1ccc(O)cc1)C(=O)N[C@H](C(=O)NCC(N)=O)C(C)C,"activity change, negative = inhibition",[1],2.64% [at 6.83 µM]
same,"activity change, negative = inhibition",[2],-11.9% [at 3.88 µM]
CCCCCCCCCCCCCCCCOC[C@H](COP(=O)([O-])OCC[N+](C)(C)C)OC(C)=O,"activity change, negative = inhibition",[1],-0.0514% [at 6.83 µM]
same,"activity change, negative = inhibition",[2],-28.3% [at 3.88 µM]
CCCCC/C=C\C/C=C\C/C=C\CCCCCCC(=O)NCCO,"activity change, negative = inhibition",[1],14.4% [at 6.83 µM]
same,"activity change, negative = inhibition",[2],-18.9% [at 3.88 µM]
CC(C)(O)[C@H]1O[C@@H]2CC[C@]3(C)[C@@]4(C)c5[nH]c6ccccc6c5C[C@@H]4CC[C@]3(O)C2=CC1=O,Potency,[3],6.76e-05 µM (active)
same,Potency,[4],> 46 µM
same,Potency,[5],inactive
same,Potency,[1],inactive
same,Potency,[6],20 µM (active)
same,Potency,[7],inactive
same,outcome,[8],inactive
same,outcome,[9],inactive
C=C1C([C@@H](O)C[C@H](C)C2O[C@@]3(CCCCO3)CC[C@H]2C)OC2CC[C@@]3(CC[C@@H](/C=C/[C@@H](C)C4CC(C)=C[C@]5(O4)O[C@H](C[C@@](C)(O)C(=O)O)CCC5O)O3)OC2[C@@H]1O (stereo not given in full),"activity change, negative = inhibition",[1],0.872% [at 4.99 µM]
same,"activity change, negative = inhibition",[2],-21.6% [at 1.51 µM]
CC[C@H](C)[C@H](NC(=O)[C@H](CCCN=C(N)N)NC(=O)[C@H](CCCN=C(N)N)NC(=O)[C@H](CC(C)C)NC(=O)[C@H](Cc1ccccc1)NC(=O)CNC(=O)CNC(=O)[C@@H](N)Cc1ccc(O)cc1)C(=O)N[C@@H](CCCN=C(N)N)C(=O)N1CCC[C@H]1C(=O)N[C@@H](CCCCN)C(=O)N[C@@H](CC(C)C)C(=O)N[C@@H](CCCCN)C(=O)O,"activity change, negative = inhibition",[1],3.59% [at 6.83 µM]
same,"activity change, negative = inhibition",[2],-25.4% [at 3.88 µM]
CCCCC/C=C\C=C\[C@H](CCCCCCCC(=O)O)OO,"activity change, negative = inhibition",[1],-1.43% [at 0.59 µM]
same,"activity change, negative = inhibition",[2],-24.7% [at 0.478 µM]
CCCCC/C=C\C[C@@H](/C=C/C=C\C/C=C\CCCC(=O)O)OO,"activity change, negative = inhibition",[1],11.4% [at 0.59 µM]
same,"activity change, negative = inhibition",[2],-39.3% [at 0.478 µM]
O=C(O)CCC(CP(=O)(O)O)C(=O)O (stereo not given),Potency,[1],inactive
same,Potency,[2],inactive
COc1ccc(C(=O)O[C@H]2CC[C@@]3(C)C4CCC5[C@]6(O)C[C@H](O)[C@@]7(O)C(CN8C[C@@H](C)CC[C@H]8[C@@]7(C)O)[C@]6(O)C[C@@]53O[C@@]42O)cc1OC (stereo not given in full),Potency,[1],inactive
same,Potency,[2],inactive
Oc1ccc2c3c1O[C@H]1c4c(c5ccccc5n4Cc4ccccc4)C[C@]4(O)[C@H](C2)N(CC2CC2)CC[C@@]314,Potency,[10],31.6 µM (active)
same,Potency,[3],> 46 µM
same,Potency,[11],inactive
same,Potency,[5],inactive
same,Potency,[1],inactive
same,Potency,[6],inactive
CN1[C@@H]2CC[C@H]1CC(OC(=O)N1Cc3ccccc3NC1=O)C2 (stereo not given in full),Potency,[1],inactive
same,Potency,[2],inactive
COc1ccc2[nH]cc(CCNCc3ccc(Br)cc3)c2c1,Potency,[1],inactive
same,Potency,[2],inactive
CC(N)(COP(=O)(O)Oc1ccccc1)C(=O)O (stereo not given),Potency,[1],inactive
same,Potency,[2],inactive
NC(=O)[C@@H]1CCCN1C(=O)[C@H](Cc1ccccc1)NC(=O)[C@@H]1CCCN1C(=O)[C@@H](N)Cc1ccc(O)cc1 (H-YPFP-NH2),"activity change, negative = inhibition",[1],12.8% [at 6.83 µM]
same,"activity change, negative = inhibition",[2],-13.2% [at 3.88 µM]
CN(C(=O)Cc1ccc(Cl)c(Cl)c1)C(CN1CCCC1)c1cccc(N=C=S)c1 (stereo not given),Potency,[1],inactive
same,Potency,[2],inactive
CNc1ccc2oc(C[C@H]3O[C@]4(CC[C@H]3C)O[C@H]([C@H](C)C(=O)c3ccc[nH]3)[C@H](C)C[C@H]4C)nc2c1C(=O)O,Potency,[3],> 46 µM
same,Potency,[4],> 46 µM
same,Potency,[12],3.16 µM (active)
same,Potency,[13],inactive
same,outcome,[14],inactive
same,outcome,[15],inactive
same,outcome,[16],inactive
same,outcome,[17],inactive
same,outcome,[18],inactive
same,outcome,[19],inactive
same,Potency,[5],inactive
same,Potency,[1],inactive
same,Potency,[6],inactive
same,Potency,[20],8.91 µM (active)
same,Potency,[2],inactive
